Luciferase inh = inhibitors of firefly (Photinus pyralis) luciferase. AID 1347043. actives 2.5% (n = 76,000). purified P. pyralis luciferase, luminescence, biochemical. P08659. Potency, µM (series often up to 115 µM), most hits filed as inhibitors; further: nearly all actives have a fitted effect of over 65% in size
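Cell-free enzyme assay, 10nM P. pyralis luciferase, luciferin and ATP each at 10uM. Inhibition profiled over a 6-point titration, read as luminescence.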
HEK cytotox = kills HEK 293 cells | HEK 293 viability, ATP luminescence (CellTiter-Glo), 48-72 h | Potency, µM (top dose mostly 115 µM), most hits filed as inhibitors | actives 6.6% (n = 94,000); further: nearly all actives have a fitted effect of over 60% in size
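Read-out: CellTiter-Glo ATP luminescence. Cells: HEK 293, 250 cells/well. Exposure: 48 or 72 hr, 37 degree Celsius.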
3T3 cytotox = kills NIH 3T3 cells; AID 1345082; Potency, µM (highest dose often 96.7 µM), hits mostly inhibitors; actives 4.3% (n = 94,000); NIH 3T3 viability, CellTiter-Glo ATP luminescence, 48-72 h; further: nearly all actives have a fitted effect of over 55% in size
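Viability of NIH 3T3 cells after 48 or 72 hr compound treatment at 37 °C was assessed by CellTiter-Glo, with luminescence imaged following a 10 min room-temperature step.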
hNpr1 antagonist = human Npr1 receptor antagonism. P16066. HEK293 hNpr1 GloSensor cGMP, ANP-stimulated luminescence. Potency, µM (highest dose often 46.3 µM), usual class: inhibitors. actives 1.6% (n = 76,000); calls by dose curve; further: nearly all actives have a fitted effect of over 60% in size
Target sequence (P16066 whole entry, looked up): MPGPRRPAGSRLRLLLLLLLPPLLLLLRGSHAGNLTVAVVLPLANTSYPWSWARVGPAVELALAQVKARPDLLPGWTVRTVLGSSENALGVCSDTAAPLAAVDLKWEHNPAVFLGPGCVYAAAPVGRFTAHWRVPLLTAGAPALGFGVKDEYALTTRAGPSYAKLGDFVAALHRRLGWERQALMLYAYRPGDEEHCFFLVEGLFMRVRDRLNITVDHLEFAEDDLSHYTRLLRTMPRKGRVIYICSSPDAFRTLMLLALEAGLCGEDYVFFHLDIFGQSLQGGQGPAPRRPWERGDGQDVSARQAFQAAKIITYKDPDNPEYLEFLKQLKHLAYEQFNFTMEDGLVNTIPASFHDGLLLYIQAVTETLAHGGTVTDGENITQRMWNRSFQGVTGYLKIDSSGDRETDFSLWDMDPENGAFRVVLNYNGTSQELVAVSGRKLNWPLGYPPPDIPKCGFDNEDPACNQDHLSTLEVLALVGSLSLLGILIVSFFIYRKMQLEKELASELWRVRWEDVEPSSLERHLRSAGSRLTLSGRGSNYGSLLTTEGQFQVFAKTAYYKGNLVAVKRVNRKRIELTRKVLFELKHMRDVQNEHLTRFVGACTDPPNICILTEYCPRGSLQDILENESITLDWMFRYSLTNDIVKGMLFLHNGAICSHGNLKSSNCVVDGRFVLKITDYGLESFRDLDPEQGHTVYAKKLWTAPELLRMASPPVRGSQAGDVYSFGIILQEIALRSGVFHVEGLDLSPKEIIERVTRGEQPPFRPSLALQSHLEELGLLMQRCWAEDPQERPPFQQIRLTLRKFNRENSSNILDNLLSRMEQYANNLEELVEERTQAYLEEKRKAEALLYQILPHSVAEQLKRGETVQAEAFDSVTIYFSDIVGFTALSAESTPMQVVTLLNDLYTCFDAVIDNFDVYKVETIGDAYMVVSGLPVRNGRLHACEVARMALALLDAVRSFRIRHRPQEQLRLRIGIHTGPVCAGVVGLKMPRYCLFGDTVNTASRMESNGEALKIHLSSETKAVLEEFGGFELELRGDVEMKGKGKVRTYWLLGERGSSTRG
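HEK293 cells stably expressing human Npr1 and cGMP GloSensor pGS-40F, loaded 2 h with 2% GloSensor reagent, given compound 30 min at room temperature. Luminescence read before and 20 min after 0.1 nM hNppA.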
Each line names hits and unclear results; the compound was inactive in the other large screens. Hits are enriched below; roughly 11% of the tested compounds scored in any of these assays. Unless noted, the call rests on the fitted dose curve; in most records, active means well fitted curve in the direction sought with a large enough effect; inconclusive means small, poorly fitted or top-dose-only effect, or another doubt; inactive means no such curve, though single readings can be large; an effect the other way counts as inactive or inconclusive.

Cn1cccc1-c1noc(C2CCN(C(=O)NC(C)(C)C)CC2)n1	HEK cytotox inconclusive (no result: Luciferase inh, hNpr1 antagonist)
COCCCN1CC2(CCN(C(=O)c3ccccc3N(C)C)CC2)CC1=O	none
CC1Oc2ccc(NC(=O)c3c(F)cccc3F)cc2CN(CCc2ccc(F)cc2)C1=O (stereo not given)	HEK cytotox inconclusive, 3T3 cytotox inconclusive
COc1ccc(CN2CCC(O)(c3csc(CN4CCN(C)CC4)n3)CC2)cc1	HEK cytotox 100µM, 3T3 cytotox 89µM
COc1cccc(CN2CCc3c(cc(C(=O)N4CCOCC4)n3C)C2)c1	none
CCNC(=O)N[C@@H]1C=C[C@@H](c2c(C)nn(-c3ccc(OC)cc3)c2C)C1	Luciferase inh inconclusive, HEK cytotox inconclusive, 3T3 cytotox 50µM, hNpr1 antagonist 10µM
CC(=O)Nc1ccc(-c2ccc(=O)n3c2[C@@H]2C[C@@H](CN(C(=O)Nc4cccc(C#N)c4)C2)C3)cc1	HEK cytotox 31.6µM
O=C(NCCC1CCCCC1)c1ccc2nccn2c1	Luciferase inh inconclusive, HEK cytotox 50µM, 3T3 cytotox inconclusive
O=C(NCc1ccc(Cl)cc1)[C@@H]1Cc2nc[nH]c2CN1C(=O)NC1CCCCC1	HEK cytotox inconclusive
O=C(COc1ccccc1)N[C@H]1CO[C@H]2[C@@H]1OC[C@@H]2n1cc(CC2CCCCC2)nn1	3T3 cytotox 39.8µM
CCN1c2cc(C(=O)Nc3ccc(C)cc3)ccc2C(=O)N2CCCCC21 (stereo not given)	HEK cytotox 40µM, 3T3 cytotox 35µM, hNpr1 antagonist inconclusive
CCOC(=O)CN1C(=O)CN(C(=O)COC(C)=O)CCC(OC)c2ccccc21 (stereo not given)	3T3 cytotox inconclusive (no result: Luciferase inh, hNpr1 antagonist)
Cc1cccc2c1nc1n2[C@@H](CNCc2nc3ccccc3n2C)COC1	HEK cytotox inconclusive, 3T3 cytotox 100µM, hNpr1 antagonist inconclusive
N#Cc1ccc(C(=O)N2CCCN(c3cc(-c4ccc(Cl)cc4)[nH]n3)CC2)cc1	HEK cytotox 28µM, 3T3 cytotox inconclusive, hNpr1 antagonist inconclusive
COCCNC(=O)CCC1CCN(C(=O)c2ccccc2Cl)CC1	Luciferase inh 32µM
CN1C[C@@H](NC(=O)c2cccs2)C[C@H]1c1nc(-c2ccc(F)cc2)no1	HEK cytotox 89µM, 3T3 cytotox inconclusive
COc1cccc2c1OCC(CNC(=O)CCN1Cc3ccccc3C1=O)C2 (stereo not given)	none
O=C(c1cccc2[nH]ccc12)N1CCC(N2C(=O)C3(CCCCC3)C2c2ccncc2)CC1 (stereo not given)	none
COCCN1Cc2[nH]nc(-c3cccc(OC)c3)c2CC1=O	HEK cytotox inconclusive, 3T3 cytotox 100µM
COc1ccc(C(=O)N2CCC(c3nc(CCOCC4CCOCC4)no3)C2)cn1 (stereo not given)	none (no result: Luciferase inh, hNpr1 antagonist)
CCn1cc(-c2ccc(C)cc2)cc1C(=O)NCCCN1CCOCC1	HEK cytotox inconclusive, 3T3 cytotox inconclusive
O[C@@H]1C[C@@H](c2nc(-c3ccc4c(c3)OCO4)no2)N(CC2CCCCC2)C1	Luciferase inh inconclusive, HEK cytotox 89.1µM, 3T3 cytotox 89.1µM
COc1cccc(-c2nccc3c(=O)cc(N4CCOCC4)oc23)c1	HEK cytotox inconclusive, 3T3 cytotox 20µM
O=C(CCC1CCCC1)N1CCC2(CC1)CC(N(Cc1ccc(F)cc1)C1CC1)CCO2 (stereo not given)	HEK cytotox inconclusive, 3T3 cytotox inconclusive
COc1ccc(NC(=O)C2(C)CCc3cnc(Nc4ccccc4)nc32)cn1 (stereo not given)	HEK cytotox 100µM, 3T3 cytotox inconclusive
O=C(NC[C@H]1Cn2c(-c3ccc(Cl)cc3)cnc2CO1)c1cccnc1	Luciferase inh inconclusive, HEK cytotox 22.4µM, 3T3 cytotox inconclusive
OCC1(CCCc2ccccc2)CCN(Cc2cccc(-n3cccn3)c2)CC1	HEK cytotox inconclusive, 3T3 cytotox inconclusive
CN1CCN(C(CN)C2CCCCC2)CC1 (stereo not given)	HEK cytotox inconclusive, 3T3 cytotox 45µM (no result: Luciferase inh, hNpr1 antagonist)
CN(Cc1ccccc1)C(=O)c1cn2ccnc(-c3ccccc3)c2n1	HEK cytotox inconclusive
N#Cc1cccc(C(=O)NC2CCN(c3cc(-c4ccc(F)cc4)[nH]n3)C2)c1 (stereo not given)	HEK cytotox 44.7µM, 3T3 cytotox inconclusive
Cc1nn(-c2ccccc2)c2c1C(C(C)C)N(C1CN(C(=O)Cc3cccc(Cl)c3)C1)C2=O (stereo not given)	HEK cytotox 25µM, 3T3 cytotox 25µM (no result: Luciferase inh, hNpr1 antagonist)
c1ccc(-c2nnc3ccc(Nc4ccc(N5CCOCC5)cc4)nn23)nc1	Luciferase inh inconclusive, HEK cytotox 63.1µM, 3T3 cytotox inconclusive
COc1ccc(-c2cn3c(n2)CO[C@@H](CNS(C)(=O)=O)C3)cc1	Luciferase inh 56µM
CNC(=O)c1cc(C2CC2)nc2onc(C3CCCN3[S+](=O)([O-])c3cccs3)c12 (stereo not given)	none (no result: Luciferase inh, hNpr1 antagonist)
O=C(NCc1ccccn1)C1c2ccccc2C(=O)N(c2ccccc2)C12CCCCC2 (stereo not given)	HEK cytotox inconclusive, 3T3 cytotox inconclusive
O=C(NCc1nnc2c(-c3nc(C4CC4)no3)cccn12)c1ccc(F)cc1	HEK cytotox inconclusive
Cc1noc(-c2ccc(OC3CN(C(=O)Nc4ccccc4)C3)cc2)n1	Luciferase inh inconclusive, HEK cytotox inconclusive, hNpr1 antagonist 13µM
N#Cc1cccc(-c2ccnc(N[C@H]3CO[C@H]4[C@@H]3OC[C@H]4OC(=O)Nc3ccccc3)n2)c1	Luciferase inh inconclusive
Cc1cc(C2CC(C(=O)NCCc3ccccc3)CN(C(=O)C3CC3)C2)ccc1F (stereo not given)	HEK cytotox inconclusive, 3T3 cytotox 31.6µM
CN1c2cc(C(=O)NC3CCCCC3)ccc2C(=O)N2CCCC21 (stereo not given)	3T3 cytotox inconclusive
COCC(=O)N1CCCC(c2nn(C)c(=O)n2C(C)C)C1 (stereo not given)	none
OCc1cccc(-c2ccc3ncc(Nc4ccc(OCCN5CCCC5)cc4)n3n2)c1	HEK cytotox 100µM, 3T3 cytotox inconclusive
O=C(CN1CCCc2nc(-c3ccccc3)ncc2C1=O)N1CCOCC1	HEK cytotox inconclusive (no result: Luciferase inh, hNpr1 antagonist)
Cc1nnc2ccc(N3CCCC(NC(=O)c4ccc(Cl)cc4)C3)nn12 (stereo not given)	3T3 cytotox inconclusive (no result: Luciferase inh, hNpr1 antagonist)
COc1cncc(CN2CCc3ncc(C(=O)Nc4ccccc4)n3CC2)c1	3T3 cytotox inconclusive
CCOc1ccc(CC(=O)N2[C@@H]3CC[C@H]2CC(NC(=O)c2ccc(F)cc2)C3)cc1 (stereo not given in full)	none
COc1ccccc1-c1cccc(CN2CCC(NC(=O)Cc3ccc(F)cc3)CC2)c1	HEK cytotox inconclusive, 3T3 cytotox 31.6µM (no result: Luciferase inh, hNpr1 antagonist)
O=C(Nc1ccc2c(c1)OCO2)C1CN(S(=O)(=O)c2cccnc2)CC12CCCCC2 (stereo not given)	Luciferase inh 40µM
CC1(Cc2ccc3c(c2)OCO3)CCCN(C(=O)c2cncc(Cl)c2)C1 (stereo not given)	HEK cytotox 31.6µM, 3T3 cytotox inconclusive
Cc1ccc(-c2cnc([C@@H]3COCCN3C(C)C)[nH]2)cc1	HEK cytotox 112µM, 3T3 cytotox inconclusive
COc1ccccc1Nc1ccnc(N2CCC(NC(=O)c3ccccc3)CC2)n1	HEK cytotox inconclusive (no result: Luciferase inh, hNpr1 antagonist)

Assay outcomes: PubChem BioAssay, National Center for Advancing Translational Sciences (NCATS)
